Among the test systems are DU-145 prostate; K-562 leukemia; MALME-3M melanoma; MDA-MB-231 breast; RXF 393 renal; SF-268 CNS; SF-295 CNS; SF-539 CNS; UACC-257 melanoma; M14 melanoma; HCT-15 colon; HT29 colon; SNB-75 CNS; SNB-19 CNS; U251 CNS; PC-3 prostate; SK-MEL-5 melanoma; UACC-62 melanoma; LOX IMVI melanoma; SK-MEL-28 melanoma.
Assay in all cases: NCI-60 one-dose screen, 48 h (100 = growth as untreated, 0 = no growth, -100 = all killed)
Holding throughout (settings): 10 µM unless noted

About 83,000 compounds went through this panel and 20% of them were active in at least one assay; those are over-represented in the sample as a whole.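 Plates (96-well) were seeded with cells, treated with compound at one concentration, and incubated for 48 hours before percent growth was determined.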 Unmarked numbers belong to inactive results. The source made the active and inactive calls. The calls were made as follows: active = growth percent below 10; inactive = the rest.

Regarding `CCOC(=O)c1cc(C)n(-c2ccc(C(=O)O)cc2)c1C`, the growth is 7.16% (active) in the experiment with DU-145 prostate; 116% with K-562 leukemia; 130% with MALME-3M melanoma; 80% with MDA-MB-231 breast; 80.8% with RXF 393 renal; 92.3% in the experiment with SF-268 CNS. In addition, the growth with SF-295 CNS is 90.7%; in the experiment with SF-539 CNS, 105%; in the experiment on UACC-257 melanoma, 96.5%; with M14 melanoma, 89.7%; in the experiment on HCT-15 colon, 24.8%; in the experiment on HT29 colon, 37.8%. Besides, the growth is 130% in the experiment on SNB-75 CNS; 94.5% in the experiment with SNB-19 CNS; 96.3% in the experiment on U251 CNS; 83.3% with PC-3 prostate; 92% in the experiment on SK-MEL-5 melanoma; 86.7% with UACC-62 melanoma. Moreover, the growth in the experiment on LOX IMVI melanoma is 80.2%; in the experiment with SK-MEL-28 melanoma, 127%.

For the compound `C=CCn1c(SCC(=O)Nc2ccc(C(=O)/C=C/c3ccc(Cl)cc3)cc2)nnc1-c1ccc(Br)cc1`, the growth in the experiment with DU-145 prostate is 75.3%; with K-562 leukemia, 61%; in the experiment on MALME-3M melanoma it was 97.6%; in the experiment on MDA-MB-231 breast, 81.2%; in the experiment with RXF 393 renal, 74.8%; in the experiment with SF-268 CNS, 73.6%. The growth in the experiment on SF-295 CNS was 96.8%; in the experiment with SF-539 CNS it was 90.3%; in the experiment on UACC-257 melanoma, 92.3%; in the experiment with M14 melanoma, 89.7%; with HCT-15 colon it was 81.2%; in the experiment on HT29 colon, 67.5%. Moreover, the growth in the experiment on SNB-75 CNS is 75.6%; in the experiment on SNB-19 CNS, 77.8%; with U251 CNS, 79.5%; in the experiment on PC-3 prostate, 68%; with SK-MEL-5 melanoma, 82.7%; with UACC-62 melanoma, 71%. For the same compound, the growth in the experiment with LOX IMVI melanoma was 77.7%; in the experiment on SK-MEL-28 melanoma, 105%.

With `Cc1[nH]c(C(=O)Nc2ccc(C(=O)N3CCN(c4cc5c(cc4F)c(=O)c(C(=O)O)cn5C4CC4)CC3)cc2OC(C)C)c(Cl)c1Cl`, the growth with DU-145 prostate is 87.2%; in the experiment on K-562 leukemia, 56.4%; with MALME-3M melanoma, 89%; in the experiment with MDA-MB-231 breast, 80.3%; in the experiment on RXF 393 renal it was 82.4%; with SF-268 CNS, 78.1%. Also, the growth in the experiment with SF-295 CNS was 81.4%; with SF-539 CNS, 75.3%; in the experiment on UACC-257 melanoma, 82.5%; in the experiment with M14 melanoma, 73.2%; with HCT-15 colon it was 18.1%; in the experiment with HT29 colon, 37.3%. Further, the growth in the experiment with SNB-75 CNS was 67.8%; in the experiment on SNB-19 CNS it was 89.8%; in the experiment with U251 CNS, 36.4%; with PC-3 prostate, 59.1%; with SK-MEL-5 melanoma, 75.3%; in the experiment on UACC-62 melanoma it was 81.8%. Further, the growth in the experiment with LOX IMVI melanoma was 21.6%; in the experiment on SK-MEL-28 melanoma, 86.6%.

Take `Nc1nc2ccc(-c3nc4ccc5[nH]ncc5c4c4c3CCCC4)cc2s1`: the growth is 111% in the experiment with DU-145 prostate; 94.9% with K-562 leukemia; 94.5% with MALME-3M melanoma; 106% in the experiment with MDA-MB-231 breast; 109% in the experiment on RXF 393 renal; 98.8% with SF-268 CNS. The growth with SF-295 CNS is 108%; with SF-539 CNS, 106%; in the experiment with UACC-257 melanoma, 88.1%; in the experiment with M14 melanoma, 101%; in the experiment on HCT-15 colon, 107%; in the experiment on HT29 colon it was 99.2%. Also, the growth in the experiment on SNB-75 CNS was 100%; in the experiment on SNB-19 CNS it was 97.7%; in the experiment with U251 CNS, 102%; in the experiment on PC-3 prostate, 100%; with SK-MEL-5 melanoma, 111%; in the experiment with UACC-62 melanoma it was 102%. Moreover, the growth was 105% in the experiment with LOX IMVI melanoma and 120% in the experiment on SK-MEL-28 melanoma.

On to `O=C(CSc1nnc(-c2cnccn2)n1-c1ccccc1)c1ccc(Cl)cc1`, for which the growth with DU-145 prostate was 105%; in the experiment with K-562 leukemia, 91.1%; in the experiment on MALME-3M melanoma it was 105%; with MDA-MB-231 breast, 99.8%; in the experiment with RXF 393 renal it was 114%; in the experiment on SF-268 CNS it was 104%. Besides, the growth in the experiment on SF-295 CNS was 99.3%; with SF-539 CNS it was 103%; in the experiment on UACC-257 melanoma it was 96%; in the experiment with M14 melanoma, 102%; with HCT-15 colon, 97.5%; in the experiment with HT29 colon, 94.7%. For the same compound, the growth is 110% in the experiment with SNB-75 CNS; 101% with SNB-19 CNS; 93.7% with U251 CNS; 87.8% with PC-3 prostate; 99.7% in the experiment on SK-MEL-5 melanoma; 84.9% in the experiment on UACC-62 melanoma. In addition, the growth in the experiment with LOX IMVI melanoma was 108%; in the experiment on SK-MEL-28 melanoma it was 103%.

In the case of `OCCn1cc(-c2nc(-c3c[nH]c4ncccc34)cs2)c2ccccc21`, the growth in the experiment on DU-145 prostate was 93.5%; in the experiment with K-562 leukemia, 54.2%; in the experiment with MALME-3M melanoma it was 115%; with MDA-MB-231 breast, 66.4%; with RXF 393 renal, 82.4%; in the experiment with SF-268 CNS it was 84.1%. For the same compound, the growth in the experiment on SF-295 CNS was 81.1%; in the experiment on SF-539 CNS, 88.5%; in the experiment on UACC-257 melanoma, 93.1%; with M14 melanoma, 97.7%; in the experiment on HCT-15 colon, 55.9%; in the experiment on HT29 colon, 95%. The growth was 55.2% in the experiment on SNB-75 CNS; 88.1% in the experiment on SNB-19 CNS; 78.9% with U251 CNS; 61.8% with PC-3 prostate; 77.5% in the experiment with SK-MEL-5 melanoma; 69.9% with UACC-62 melanoma. Further, the growth was 77.7% with LOX IMVI melanoma and 104% in the experiment on SK-MEL-28 melanoma.

For `Cn1c(I)c(C#CCO[Si](C)(C)C(C)(C)C)c(=O)[nH]c1=O`, the growth was 99.9% with DU-145 prostate; 2.55% (active) with K-562 leukemia; -51.2% (active) in the experiment with MALME-3M melanoma; 91.5% in the experiment on MDA-MB-231 breast; -15.3% (active) with RXF 393 renal; 105% with SF-268 CNS. The growth with SF-295 CNS is 101%; in the experiment on SF-539 CNS it was 104%; in the experiment with UACC-257 melanoma, 96.6%; with M14 melanoma, 83.1%; in the experiment on HCT-15 colon, 91%; in the experiment with HT29 colon, 113%. Besides, the growth in the experiment on SNB-75 CNS was 99.9%; with SNB-19 CNS, 104%; in the experiment with U251 CNS, 109%; in the experiment with PC-3 prostate, 96.5%; in the experiment with SK-MEL-5 melanoma, 103%; in the experiment with UACC-62 melanoma, 101%. The growth was 99.9% in the experiment on LOX IMVI melanoma and 30.7% with SK-MEL-28 melanoma.

With `CC/C(=C(/c1ccc(Cl)cc1)c1ccc(OCCN2CCCCC2)cc1)c1ccc(OC)cc1`, the growth is 82.8% in the experiment on DU-145 prostate; 2.95% (active) with K-562 leukemia; 75.4% in the experiment on MALME-3M melanoma; 73.3% in the experiment with MDA-MB-231 breast; 47.9% with RXF 393 renal; 86.5% with SF-268 CNS. The growth with SF-295 CNS was 55.1%; in the experiment on SF-539 CNS, 65.5%; in the experiment on UACC-257 melanoma it was 54.2%; in the experiment with M14 melanoma it was 28.2%; in the experiment on HCT-15 colon it was 18.5%; in the experiment on HT29 colon it was 11.9%. For the same compound, the growth was 103% with SNB-75 CNS; 72.4% in the experiment with SNB-19 CNS; 40.6% in the experiment with U251 CNS; 30.9% in the experiment on PC-3 prostate; 36.6% in the experiment with SK-MEL-5 melanoma; 78.8% in the experiment on UACC-62 melanoma. The growth with LOX IMVI melanoma is 53.4%; in the experiment on SK-MEL-28 melanoma it was 82.7%.

The values are drawn from PubChem BioAssay (NCI).
